# Laboratory results reported in the supplement of paper PMC11417369.
# ± gives the standard deviation of the averaged measurements. In all, about 25,000 sequences were measured (“ln(normalized median fluorescence intensity)”: median about 7.9, highest 2% from about 11 on). The full list was thinned out, with the highest values kept by preference.
# System: PfAP2-I AP2 domain 3 (GST-tagged)
# Assay: gcPBM binding intensity (ln(normalized median fluorescence intensity)); higher = stronger DNA binding
# Summary of the method: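 Binding intensity is the highest Masliner-normalised natural-log median intensity over replicate spots in either probe orientation. To obtain it, GST-tagged P. falciparum DNA-binding domains made in E. coli were incubated for 1 h on an Agilent 4 × 180k array of primer-extended double-stranded 36-bp intergenic genomic probes plus negative controls. Detection used Alexa488 anti-GST antibody with scanning at 488 nm.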
row,Sequence,gcPBM binding intensity (ln)
1,ATCGGTAATATTAACACACACATTTATATATATTTA [CACACA_site1084],8.02 ± 0.41
2,TGTGTGTGTTCATGGGTGCTTTAATACTATTATAGG [GTGCAC_site9465],11 ± 0.61
3,ATTATTCATTTATGTAGTACATTTTAATACATTTAA [XGTACX_site3599],7.75 ± 0.6
4,TTACATACATACAAGTGTACGCATATATTAATATTA [XGTACX_site4006],8 ± 0.26
5,TGAAATAACCCATGTGCATGCACTTCAATAACTGAA [TGCATGCA_site1041],9.54 ± 0.47
6,AATATTTTTCAATTTCATGTGCATTCATTGAAGTTA [CACACA_negctrl_site1232],8.76 ± 0.37
7,ATGAGTGCACAAATATATATATATATATATATATAT [CACACA_negctrl_site404],11 ± 0.56
8,TTTTATATCTACCTTTGTACATATTTATTTTTTTTA [XGTACX_site7872],8.01 ± 0.74
9,ATTATTTAAATGGATGCACACATGCATTAAATAAAA [CACACA_site5831],8.99 ± 0.82
10,TTAACAAAATTTTTAACACACAAAAAAAAAAAAAAA [CACACA_site1828],8.2 ± 0.8
11,GTTATTGAAAAAATAGTGCAATATAACAAAGTAAAA,11.4 ± 0.52
12,ACACATACATACATATGTACATATATACATATATAC [XGTACX_site5559],8.45 ± 0.83
13,TTATATATTTTTACCATACACACATATAATAAATAT [CACACA_site3721],8.04 ± 0.63
14,TATTTTACATCTTCTCACATTTTATCACTTTTTAAA [CACACA_negctrl_site330],8.08 ± 0.45
15,TTTCACCATATAAACGTGCACACTACAAAAATATAT [CACACA_site2547],11.1 ± 0.35
16,TATATATATTTTTGTGTGCACTATAATATGAAAATA,11.4 ± 0.45
17,ATGAAACACTCCATAGTGCAAAATATATATTATATT,10.27 ± 0.057
18,AAAATATAATATAATGCACACATAAAACAAAAAAAA [CACACA_site8989],10.7 ± 0.67
19,CTATTTTAATATTTTACACACCATGTAAAATATATA [CACACA_site5732],7.97 ± 0.28
20,TAAATCATTTATTAAGTGCAATATTCTTTTTGAGAT,10.3 ± 0.28
21,ATGTTATAAGATTTATGTACACACATATACACACCT [XGTACX_site1316],8.35 ± 0.21
22,ATAAAAAGAAATCCAATACACACCTTCAAAATGGGT [CACACA_site1622],7.71 ± 0.72
23,CATATAAAAATATATGCACACAAATAAAAAATTATA [CACACA_site9210],8.94 ± 0.39

row,Sequence,gcPBM binding intensity (ln)
1,TAAAGGAAATAAAAAACATGCAAATATGAAATATAT [TGCATGCA_site745],7.61 ± 1.1
2,GGAAGCTAATTACACACATGCATATTTTTTTTTCAA [TGCATGCA_site548],8.16 ± 0.83
3,ATATAATATTTTAGAGTGCACCGATAACAATAAATA [GTGCAC_site9754],10.4 ± 0.17
4,TCTTTTTTGAACTAGCGTACATGAAAATATTTATAG [XGTACX_site7359],7.83 ± 0.28
5,AATAAATTCATGATAGTGCAAAAATTATTTTTGTTA,9.49 ± 0.028
6,GATAAAATGAGACCAGTGCATTATTAGTTGTACACC,11.3 ± 0.53
7,GAAAAAATAAAATAAAGTACATAACTATAATAAAAA [XGTACX_site4807],7.9 ± 0.34
8,AGGATACACGGACACACACACATATAGATTTATATA [CACACA_site6552],8.14 ± 0.2
9,TCAACATTTAAAAATAGTACTCATAAACCTTTCGAA [XGTACX_site4111],7.42 ± 0.46
10,TATTTCAAACTGTTCTCACACACGAAATTAGAAATG [CACACA_site611],7.57 ± 0.66
11,TAGAATGTATGTAGTGCACACCTCTATAATATATTA [CACACA_site1873],11.3 ± 0.6
12,TTATTTTCTTTCTATGCACACGCACGTATTTGCCCA [CACACA_site9104],9.39 ± 0.16
13,ACATAAATATATGACACACACACATATTATATATAT [CACACA_site3065],8.36 ± 0.52
14,ACATTAAAAAATTGTTTGCACTATATAAAATATTAA [GTGCAC_site9728],9.86 ± 0.28
15,TAAATATATATATAAGTGCATTATATATATATATAA,11.2 ± 0.57
16,TATCATTTTTTTAAAACACACATAATAATATAAATA [CACACA_site2845],7.82 ± 0.31
17,TATATTATTTATTTTTGTACATATTATGAATGAATA [XGTACX_site3971],7.73 ± 0.33
18,ATATATATATAGTGCACACTTAAGAATATAAAGAGG [CACACA_site1151],11.5 ± 0.3
19,AATATGTAAATATGGGTGCTTTAAAATATATTCATT [GTGCAC_site9583],11.1 ± 0.66
20,TAAAATAAATTGTGCACACATATTTATAAATATGAA [CACACA_site2331],11.3 ± 0.35
21,TATTTTAAAGAGAAAACATGCATTATATAGAACATT [TGCATGCA_site328],7.93 ± 1
22,ATTGTTCTATGATTTGTACACACTTTTTTTTAAAAT [CACACA_site2825],8.43 ± 0.46
23,ACATATTTTTAATACACACTCAAAAAAGTACTTAAC [CACACA_site3014],8.2 ± 0.28
